Shown are actives, neighbours in structure and some others; about 21% of the full set was active somewhere.
Pf growth 48h: inhibits P. falciparum growth in the first generation, 48 h; P. falciparum luciferase growth in erythrocytes, 48 h; Potency, µM (highest dose often 28.7 µM), inactives show top-dose activity change, negative = inhibition, hits mostly inhibitors; 5.9% of 310,000 active; AID 504832; note: potency is the fitted concentration of half-maximal effect; % is set by controls: 0 for no effect and ±100 for the full control effect
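Parasite viability was followed by luminescence of a genomically integrated firefly luciferase. Cultures held 0.1% parasitemia at 2% hematocrit (final), incubated under 5% CO2 at 37 C.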
Pf growth 96h: P. falciparum growth inhibition at 96 hours | P. falciparum luciferase reporter growth, 96 h | Potency, µM (highest dose often 28.7 µM), without a hit: at the top dose activity change, negative = inhibition, actives largely listed as inhibitors | 6.9% of 320,000 active; note: potency is the fitted concentration of half-maximal effect; % is set by controls: 0 for no effect and ±100 for the full control effect
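Luminescence readout: decreased luciferase signal marks inhibited growth of reporter-expressing P. falciparum in infected red cells (2% hematocrit, 0.05% parasitemia final), exposed to compound two generations (96 h, 37 C, 5% CO2).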
Cycloheximide cs: affects cycloheximide protein synthesis inhibition readout, counter-screen; cell reporter, cycloheximide protein synthesis inhibition counterscreen; AID 2314; 12% of 300,000 active; max response, %; in the data active = max response mostly above about 13%, no sharp cut-off; inactive = mostly below about 14%; note: read at 38.3 µM for the half of the compounds with a filed dose; 0% is about no effect
Shiga toxin inh: Shiga toxin inhibition; Vero cells, Shiga toxin protein synthesis inhibition reporter; inhibition, % at 38.7 µM; 9.2% of 290,000 active; AID 2315; in the data active = inhibition mostly above about 28%, no sharp cut-off; inactive = mostly below about 43%; note: 0% is about no effect
* hit, by the source's call; ? = inconclusive; . = no result given. Unless noted, calls come from the whole dose curve; as a rule, active = well fitted inhibition curve with a large enough effect; inconclusive = small, poorly fitted or top-dose-only effect, or another doubt; inactive = no such curve, though single readings can be large or run the other way.

SMILES	Pf growth 48h	Pf growth 96h	Cycloheximide cs	Shiga toxin inh
Cc1ccc(C)c(C(=O)COc2ccccc2[N+](=O)[O-])c1	-2%	35%	36*	26*
Cc1nnc(SCC(=O)NC2CCCC2)n1-c1ccccc1	5%	-21%	.	.
Cc1cc(/C=N/NC(=O)c2ccsc2)c(C)n1-c1cnccn1	16%	27%	42*	87*
COC(=O)c1ccn(Cc2ccccc2Cl)n1	346%	?	44*	63*
COc1ccc(Cc2nc3ccc(C(=O)NCc4cc(C)no4)cc3o2)cc1OC	?	?	-2	-2
Cc1nn2c(N3CCOCC3)cc(C(C)(C)C)nc2c1-c1ccc(Cl)cc1	-17%	-7%	-1	3
CCN(CC)S(=O)(=O)c1ccc(OC)c(NC(=O)C(C)Oc2ccc3c(C)cc(=O)oc3c2)c1 (configuration not stated)	1.9µM*	9.3µM*	-2	-10
Cc1ccccc1CCN(C(=O)Cn1nnc2ccccc21)C(C(=O)NCC1CCCO1)c1nc2ccccc2n1C (configuration not stated)	-19%	30%	0	-8
CCCOC1(NC(=O)c2ccccc2)C(C)=CC(=O)C=C1C	15%	3.3µM*	-2	-5
Cc1cc(NC(=O)CN2C(=O)NC3(CCCCCC3)C2=O)no1	-5%	22%	12	-12
CC1=NN(C(=O)c2ccccc2C)C(O)(c2ccc(Cl)cc2)C1 (configuration not stated)	-24%	10µM*	1	-1
Cc1ccc(C)c(NC(=O)CN(C)C(=O)c2cccc(N3C(=O)CCC3=O)c2)c1	21%	16%	.	.
Oc1ccccc1/C=N/NC(=S)NC1CC2C=CC1C2 (configuration not stated)	?	0.93µM*	35*	57*
COc1cc(C(C)=O)ccc1Oc1ncnc2c1cnn2-c1ccccc1	41%	52%	1	1
CCN1/C(=C\C(=S)Nc2ccccc2)Sc2ccccc21	-3%	24%	31*	56*
Cc1ccccc1Nc1ncnc2c1cnn2-c1ccccc1	-16%	3%	48*	70*
CCCc1[nH]n(-c2nc3ccccc3s2)c(=O)c1C=NCC1CCCO1 (configuration not stated)	?	.	24*	7
CC(=O)/C(N=Nc1ccc2c(c1)OCO2)=C(\C)O	176%	157%	74*	108*
COC(=O)C1=C(CN2CCc3ccccc32)NC(=O)NC1c1cc(C)ccc1C (configuration not stated)	10µM*	.	-1	6
Cc1ccccc1N=C/C=C1\N(C)c2ccccc2C1(C)C	-6%	.	12	37
O=C(Nc1ccccc1)C1CCCCN1S(=O)(=O)c1ccccc1 (configuration not stated)	-5%	3%	-2	-6
c1ccc(-c2ccn3nnnc3n2)cc1	51%	54%	36*	74*
COc1ccc(-c2cc(=O)oc3cc4occ(C)c4cc23)cc1	?	0.83µM*	1	-15
COC(=O)C1=C(C(C)=O)C(c2ccc(C)cc2)n2nnnc2N1 (configuration not stated)	.	?	3	2
CSc1nnc(C)c(=O)n1COC(=O)/C=C/c1ccc2c(c1)OCO2	6%	53%	13	41
SMILES	Pf growth 48h	Pf growth 96h	Cycloheximide cs	Shiga toxin inh
Cc1cc(OCC(=O)Nc2sc3c(c2C#N)CC(C)(C)NC3(C)C)c(C(C)C)cc1Cl	13µM*	7.4µM*	-3	-8
Cc1ccccc1Cn1cnc2c([N+](=O)[O-])c(C)c(C)cc21	-6%	?	-2	-5
Cc1ccccc1/C=N/Nc1nc2ccccc2[nH]1	?	-35%	49*	76*
CN(c1ccc(C(=O)N2CCN(Cc3ccccc3)CC2)cc1)S(=O)(=O)c1ccc(Cl)cc1	?	-14%	-1	7
Cn1nnnc1SCCNC/C=C/c1ccccc1	25%	.	-4	-8
CN1CCN(CC(=O)c2cc(C(C)(C)C)c(O)c(C(C)(C)C)c2)CC1	?	11%	-1	.
Cc1ccccc1OCCCC(=O)Nc1nncs1	5%	58%	2	10
C=CCN1C(=O)c2ccc(C(=O)NCC(=O)Nc3c(C)cc(C)cc3C)cc2C1=O	-5%	-26%	.	.

High-throughput results: PubChem BioAssay, National Center for Advancing Translational Sciences (NCATS)
